Assay outcomes from PubChem.
The list is not random: actives were taken first. Their share in the collection is about 7.8%.
PD-1 reversal = reversal of PD-1 mediated T-cell inhibition; primary human CD4 T cells, PD-L1 beads, CellTiter-Glo 96 h; activation, % (concentration not given with the values); 29,000 tested, under 10 active; AID 2316; call rule not given here;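 note: 0% = median vehicle wells and 100% = positive control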
MITF inh = inhibitors of MITF | 0.28% of 37,000 active | inhibition, % (concentration not given with the values) | TRPM1 promoter luciferase, luminescence, 24 h; in the data active = inhibition above about 85%; inconclusive = no clear call, values can overlap the other calls; inactive = below about 68%;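 note: human melanocyte line stably carrying TRPM1 promoter luciferase reporter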
NOMO-1 viab = STK33 inhibitor candidate reducing NOMO-1 cell viability. AID 2330. NOMO-1 AML viability, CellTiter-Glo luminescence, 72 h. 7.5% of 37,000 active. inhibition, % (test concentration not listed); in the data active = inhibition above about 80%; inconclusive = no clear call, values can overlap the other calls
Shh pathway inh = Sonic Hedgehog pathway inhibition; Shh-LIGHT2 Gli-luciferase reporter, 30 h; inhibition, % (concentration not given with the values); 2.1% of 22,000 active;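 active = mean inhibition across valid replicates above about 65%, limit read from the data; inconclusive = mean under the limit, yet half or more replicates past it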;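 note: pathway switched on by Shh-conditioned medium diluted 1 in 25 in low serum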
An asterisk follows results filed as active; ? = inconclusive; . = no result given.

SMILES	PD-1 reversal	MITF inh	NOMO-1 viab	Shh pathway inh
O=C(Nc1cc(C(F)(F)F)cc(C(F)(F)F)c1)C(=S)NCCNc1cccc2ccccc12	1	-2	65	23
CCN1C2=C(C(=O)CCC2)C(c2cccc(O)c2)C2=C1CCCC2=O	0	12	-1	1
O=c1cc(-c2ccc(O)c(O)c2)oc2c(C3OC(CO)C(O)C(O)C3O)c(O)cc(O)c12 (configuration not stated)	-2	6	2	-38
COc1cc2c(cc1OC)[C@@H]1C(=O)c3ccc4c(c3O[C@@H]1CO2)CCC(C)(C)O4	.	?	44	94*
CC/C=C\C[C@@H]1C(=O)C=C[C@@H]1CCCCCCCC(=O)O	-8	-15	117*	37
S=C(NC1CCCCC1)Sc1ccc(Cl)cc1	-1	10	122*	36
CC1(C)CC(=O)C=C(SCC(=O)Nc2cc(C(F)(F)F)cc(C(F)(F)F)c2)S1	-2	52	103*	92*
C[C@@H]1CN([C@H](C)CO)C(=O)c2cccc(NC(=O)Nc3ccc4c(c3)OCO4)c2O[C@H]1CN(C)Cc1ccc(C(=O)Nc2ccccc2N)cc1	-1	22	127*	.
COC(=O)c1ccccc1NC(=O)c1cccc(NC(=O)COc2cc(C)c(Cl)c(C)c2)c1C	.	45	102*	.
C[C@@H]1CN([C@H](C)CO)C(=O)c2cc(NC(=O)Nc3ccc(C(F)(F)F)cc3)ccc2O[C@H]1CN(C)Cc1ccccc1	-5	-13	76	10
C[C@@H]1CN([C@H](C)CO)C(=O)c2cccc(NC(=O)Nc3ccccc3)c2O[C@@H]1CN(C)Cc1ccc(Cl)c(Cl)c1	-4	12	?	25
C[C@@H]1CCCCO[C@@H](CN(C)C(=O)Nc2cccc3ccccc23)[C@@H](C)CN([C@H](C)CO)C(=O)c2cc(NS(=O)(=O)c3ccc(F)cc3)ccc2O1	.	31	50	-19
Cc1ccc(S(=O)(=O)N(C)C[C@@H]2Oc3ccc(NC(=O)NC4CCCCC4)cc3CC(=O)N([C@H](C)CO)C[C@@H]2C)cc1	.	27	124*	-23
NNC(=O)CNc1ccc2c(c1)OCO2	0	7	8	-7
O=C1c2nc3cc(-c4ccccc4)[nH]n3c(=O)c2CN1C1CCCCC1	2	-16	1	.
C[C@@H]1CN([C@@H](C)CO)C(=O)c2cccc(NC(=O)Nc3ccc(C(F)(F)F)cc3)c2O[C@@H]1CN(C)Cc1ccc(C(=O)Nc2ccccc2N)cc1	-6	-28	128*	.
C=C(C)C(=O)OC1CC(CO)CCC/C(CO)=C\C2OC(=O)C(=C)C21 (configuration not stated)	.	.	.	71*
COc1ccc(OCC(=O)N2CCN(S(=O)(=O)c3ccc(OC)cc3)CC2)cc1	0	9	28	.
COc1cc(NC(=O)COc2cccc(C)c2C)ccc1-c1cc2ccccc2oc1=O	-1	7	131*	.
C[C@@H]1CN([C@H](C)CO)C(=O)Cc2cc(NC(=O)Nc3ccc4c(c3)OCO4)ccc2O[C@@H]1CN(C)Cc1ccc2c(c1)OCO2	-3	-2	6	72*
CS(=O)(=O)N(CC(=O)Nc1ccc(Br)cc1)c1cc(Cl)cc(Cl)c1	-1	4	20	.
NNC(=O)CS(=O)Cc1cccc(C(F)(F)F)c1 (configuration not stated)	0	6	1	1
Cc1cc(C)c(C#N)c(Sc2ncnc3c2nnn3Cc2ccccc2)n1	-7	71	116*	.
CC[n+]1c(C=C2C=C(C)CC(C)(C)C2)oc2ccccc21	-4	28	115*	.
CCCc1cc(=O)oc2cc(OC(=O)/C=C/c3cccs3)ccc12	-1	-11	33	-36
O=C(NCCCc1ccccc1)N1c2ccccc2Sc2ccccc21	0	67	65	52
CC1CCc2c(sc3ncnc(NCCc4nc5ccccc5[nH]4)c23)C1 (configuration not stated)	.	-10	97*	.
Oc1c(C(Nc2cccnc2)c2ccccc2F)ccc2cccnc12 (configuration not stated)	.	59	116*	.
O=C(CSc1nc2sc3c(c2c(=O)n1C1CCCCC1)CCCC3)Nc1ccccc1	.	-10	6	.
